Data on 21 molecules can be found in PubChem BioAssay (EPA / NIEHS).

Each structure is given as a SMILES string. Inconclusive results are not listed. The source made the active and inactive calls. The calls were made as follows: active = hit-call score of the fitted dose curve at least 0.9, where 1 is the maximum; inconclusive = response in the unintended direction; inactive = score below 0.9.

The nature of this assay: CCTE_Simmons_CellTiterGLO_HEK293T: Viability Assessment in CCTE's Assays for Thyroperoxidase (TPO) Inhibition, Simmons Lab (AID 2283665).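 As to AC50: cells exposed to compound for 24 h before readout; actives reduce ATP signal below DMSO vehicle meaning cytotoxicity.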 Here is the method: CCTE_Simmons_CellTiterGLO_HEK293T is a cell-based, single-readout assay that uses HEK293T, a human kidney cell line, with measurements taken at 24 hours after chemical dosing in a 384-well plate.CCTE_Simmons_CellTiterGLO_HEK293T is the assay component measured from the CCTE_Simmons_CellTiterGLO_HEK293T assay. It is designed to make measurements of ATP content, a form of viability reporter, as detected with bioluminescence signals by Luciferase-coupled ATP quantitation technology. This is a secondary cytotoxicity assay to CCTE_Simmons_AUR_TPO to estimate a cellular tolerance limit.Data from the assay component CCTE_Simmons_CellTiterGLO_HEK293T was analyzed at the endpoint, CCTE_Simmons_CellTiterGLO_HEK293T, in the positive analysis fitting direction relative to DMSO as the negative control and baseline of activity. Using a type of viability reporter, measures of ATP content for loss-of-signal activity can be used to understand the viability. This assay was run in parallel with aeid 1508 as a means of indicating the range of chemical cytotoxicity or reactivity. To generalize the intended target to other relatable targets, this assay endpoint is annotated to the cell cycle intended target family, where the subfamily is cytotoxicity.
Human HEK293T cells (GenHunter; Nashville, Tennessee) were seeded overnight in 384-well, solid white assay plates (Greiner, BioExpress) at a density of 10 000 cells per well in 65 ul Dulbecco's Modified Eagle Medium (Life Technologies; Carlsbad, California) supplemented with 1% fetal bovine serum (HyClone; Logan, Utah). Test compounds were administered using the HDRT as described earlier to achieve a 0.5% final DMSO concentration. Cells were then incubated at 37C for 24 hr in a humidified 5% CO2 incubator. Cell Titer Glo (Promega; Madison, WI) reagent (25 ul) was then added by the BioTek MicroFlo and microplates were incubated at room temperature in the dark for 20min. Plates were read on a plate reader (FLUOStar Optima) using an endpoint luminescence protocol (top read). Three biological replicates of technical singles were run for every chemical concentration tested. A titrated range of DCNQ served as a positive control on each plate of the cytotoxicity screening assay.Test chemicals were administered as a titrated series of 8 concentrations from 5 nM up to 87.5 uM [final] for 24 hours prior to single endpoint detection. Three biological replicates of technical singles were run for every chemical concentration tested. Dimethylsulfoxide [DMSO] was used as the vehicle control. Dichlone [DCNQ] was used as the positive control and was administered as a titrated series of 8 concentrations from 1 nM up to 100 uM [final].
(In ATP-based viability assays light output follows the ATP content of the culture.)
Regarding `O=C(O)C(F)(F)C(F)(F)C(F)(F)C(F)(F)C(F)(F)C(F)(F)C(F)(F)C(F)(F)C(F)(F)F`, the AC50 (usually the concentration giving half of the maximal activity seen) is 38.3 µM (active).

On to `O=C(NC(=O)c1c(F)cccc1F)Nc1cc(Cl)c(OC(F)(F)C(F)F)c(Cl)c1`, for which the molecule was called inactive.

Take `CCC(C)(c1ccc(O)cc1)c1ccc(O)cc1`: the AC50 is 37.4 µM (active).

As to `CCCCCCCCCc1ccc(O)cc1`, the concentration at half-maximal activity (AC50) is 15.7 µM (active).

As to `Cc1ccccc1CO[C@@H]1C[C@@]2(C(C)C)CC[C@]1(C)O2`, the half-maximal activity concentration (AC50) is 21.6 µM (active).

`CCC(=O)O[C@H]1CC[C@H]2[C@@H]3CCC4=CC(=O)CC[C@]4(C)[C@H]3CC[C@]12C`: the AC50 is 9.47 µM (active).

`Sc1ccccc1`: the molecule was called inactive.

For the molecule `Oc1c(Cl)c(Cl)c(Cl)c(Cl)c1Cl`, the call was inactive.

`Cc1ccc(O)c(C)c1`: the molecule was called inactive.

With `C[C@]12CCC(=O)C=C1CC[C@@H]1[C@@H]2CC[C@]2(C)C(=O)CC[C@@H]12`, the call was inactive.

For the molecule `CCOP(=S)(OCC)SCSC(C)(C)C`, the AC50 was 20.9 µM (active).

On to `CC(C)(c1ccccc1)c1ccc(O)cc1`, for which the AC50 is 12.2 µM (active).

As to `Oc1ccc(C(c2ccc(O)cc2)(C(F)(F)F)C(F)(F)F)cc1`, the AC50 is 11 µM (active).

As to `COS(=O)(=O)OC`, the result was inactive.

Take `COc1ccc(O)c(C(C)(C)C)c1`: the AC50 is 60.5 µM (active).

`CCCCCCCCOC(=O)c1ccccc1C(=O)OCCCCCCCC`: the result was inactive.

As for `O=C(O)C(F)(F)C(F)(F)C(F)(F)C(F)(F)C(F)(F)C(F)(F)C(F)(F)C(F)(F)F`, the half-maximal activity concentration (AC50) was 21.8 µM (active).

Consider `CC(c1ccc(O)cc1)(c1ccc(O)cc1)c1ccc(O)cc1`, for which the AC50 is 36.9 µM (active).

Take `Clc1ccc(C(Cl)(Cl)Cl)cc1`: the call was inactive.

As for `c1ccc(-c2ccccc2)cc1`, the half-maximal activity concentration (AC50) is 34.5 µM (active).

Consider `CCCCCCCCCC[N+](C)(C)CCCCCCCCCC`, for which the half-maximal activity concentration (AC50) was 3.92 µM (active).
